Test results from article PMC7862700, “An all-to-all approach to the identification of sequence-specific readers for epigenetic DNA modifications on cytosine”.

How the values were obtained:
Experiment in all cases: DAPPL (digital affinity profiling via proximity ligation, sequencing); 10 mM Tris-HCl pH 7.5, 50 mM NaCl, 1 mM DTT, 4% glycerol, room temperature, 30 min; GST-TFs on glutathione beads, 16-mer random dsDNA library, 0.1% formaldehyde crosslink after washing; high values mean tight binding
FLI1 = molecular target: T1, FLI1 (Homo sapiens, UniProt Q01543 1-452); details: protein: recombinant; tags: N-terminal GST; dsDNA, one strand shown
T1 sequence: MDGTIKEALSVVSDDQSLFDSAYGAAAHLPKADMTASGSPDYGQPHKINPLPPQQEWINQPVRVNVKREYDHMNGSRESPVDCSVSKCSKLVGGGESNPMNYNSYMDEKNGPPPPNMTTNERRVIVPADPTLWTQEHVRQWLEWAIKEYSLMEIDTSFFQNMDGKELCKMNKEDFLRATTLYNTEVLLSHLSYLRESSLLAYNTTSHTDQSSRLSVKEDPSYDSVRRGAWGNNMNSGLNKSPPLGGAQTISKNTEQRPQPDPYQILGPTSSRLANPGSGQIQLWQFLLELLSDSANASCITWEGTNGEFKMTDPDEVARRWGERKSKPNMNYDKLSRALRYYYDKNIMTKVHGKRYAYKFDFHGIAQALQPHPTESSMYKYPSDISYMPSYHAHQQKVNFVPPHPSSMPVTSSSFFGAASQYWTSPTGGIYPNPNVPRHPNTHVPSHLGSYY
How it was run: (§1)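 Pools of DNA-barcoded human transcription factors, expressed in yeast as GST fusions on glutathione beads and combined with a tag-only sample, were incubated with 200 nmole of a 16-mer random double-stranded DNA library. Incubation took 30 min at room temperature in Tris/NaCl/DTT/glycerol buffer and was followed by washing, 0.1% formaldehyde crosslinking, proximity ligation (BsaI/T4 ligase, 1 h, 37 °C), PCR amplification and sequencing on an Illumina NextSeq500. Binding signal is the ratio of a hexamer's read frequency for a factor to its frequency for the tag-only sample.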

ELK1 = molecular target: T2, ELK1 (Homo sapiens, UniProt P19419 1-428); details: protein: recombinant; tags: N-terminal GST; dsDNA, one strand shown
T2 sequence: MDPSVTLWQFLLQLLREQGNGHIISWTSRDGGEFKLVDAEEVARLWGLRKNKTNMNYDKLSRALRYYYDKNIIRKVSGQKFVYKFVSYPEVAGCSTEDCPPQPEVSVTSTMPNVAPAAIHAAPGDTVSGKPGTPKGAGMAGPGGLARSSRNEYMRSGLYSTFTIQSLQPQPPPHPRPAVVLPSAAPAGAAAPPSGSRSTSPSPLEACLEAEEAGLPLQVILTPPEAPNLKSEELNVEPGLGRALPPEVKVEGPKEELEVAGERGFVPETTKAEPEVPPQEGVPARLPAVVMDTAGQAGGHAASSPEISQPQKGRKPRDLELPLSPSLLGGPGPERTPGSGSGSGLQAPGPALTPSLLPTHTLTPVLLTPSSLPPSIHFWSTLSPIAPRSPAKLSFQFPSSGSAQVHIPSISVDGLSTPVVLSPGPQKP
How it was run: as §1

GABPA = molecular target: T3, GABPA (Homo sapiens, UniProt Q06546 1-454); details: protein: recombinant; tags: N-terminal GST; dsDNA, one strand shown
T3 sequence: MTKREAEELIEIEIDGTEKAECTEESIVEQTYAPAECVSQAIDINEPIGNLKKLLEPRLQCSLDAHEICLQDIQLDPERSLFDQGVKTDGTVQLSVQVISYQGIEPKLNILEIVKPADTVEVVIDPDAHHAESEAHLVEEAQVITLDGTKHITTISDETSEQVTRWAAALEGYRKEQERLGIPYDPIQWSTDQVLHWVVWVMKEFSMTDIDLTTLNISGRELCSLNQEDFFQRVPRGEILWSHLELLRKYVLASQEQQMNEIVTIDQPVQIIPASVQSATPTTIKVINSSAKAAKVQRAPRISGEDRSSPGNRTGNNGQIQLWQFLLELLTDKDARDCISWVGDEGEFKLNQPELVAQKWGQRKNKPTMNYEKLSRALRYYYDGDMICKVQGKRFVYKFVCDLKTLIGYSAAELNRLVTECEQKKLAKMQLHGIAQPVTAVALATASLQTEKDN
How it was run: as §1

ERG = molecular target: T4, ERG (Homo sapiens, UniProt P11308 1-479); details: protein: recombinant; tags: N-terminal GST; dsDNA, one strand shown
T4 sequence: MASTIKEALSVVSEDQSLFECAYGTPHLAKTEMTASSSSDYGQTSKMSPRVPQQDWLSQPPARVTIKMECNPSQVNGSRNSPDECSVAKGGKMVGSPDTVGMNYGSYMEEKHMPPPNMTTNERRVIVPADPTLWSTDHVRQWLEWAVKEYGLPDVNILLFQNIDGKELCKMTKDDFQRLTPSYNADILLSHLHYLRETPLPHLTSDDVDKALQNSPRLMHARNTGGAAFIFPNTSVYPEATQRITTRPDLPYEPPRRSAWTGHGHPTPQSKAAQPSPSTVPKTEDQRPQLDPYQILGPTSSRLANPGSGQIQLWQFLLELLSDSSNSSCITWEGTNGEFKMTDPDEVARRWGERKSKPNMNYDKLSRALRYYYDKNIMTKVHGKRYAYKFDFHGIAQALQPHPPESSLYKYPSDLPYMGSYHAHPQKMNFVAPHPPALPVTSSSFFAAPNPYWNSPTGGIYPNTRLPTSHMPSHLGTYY
How it was run: as §1

ELF1 = ELF1 (Homo sapiens, UniProt P32519 1-619); details: protein: recombinant; tags: N-terminal GST; dsDNA, one strand shown
ELF1, sequence (P32519 whole entry): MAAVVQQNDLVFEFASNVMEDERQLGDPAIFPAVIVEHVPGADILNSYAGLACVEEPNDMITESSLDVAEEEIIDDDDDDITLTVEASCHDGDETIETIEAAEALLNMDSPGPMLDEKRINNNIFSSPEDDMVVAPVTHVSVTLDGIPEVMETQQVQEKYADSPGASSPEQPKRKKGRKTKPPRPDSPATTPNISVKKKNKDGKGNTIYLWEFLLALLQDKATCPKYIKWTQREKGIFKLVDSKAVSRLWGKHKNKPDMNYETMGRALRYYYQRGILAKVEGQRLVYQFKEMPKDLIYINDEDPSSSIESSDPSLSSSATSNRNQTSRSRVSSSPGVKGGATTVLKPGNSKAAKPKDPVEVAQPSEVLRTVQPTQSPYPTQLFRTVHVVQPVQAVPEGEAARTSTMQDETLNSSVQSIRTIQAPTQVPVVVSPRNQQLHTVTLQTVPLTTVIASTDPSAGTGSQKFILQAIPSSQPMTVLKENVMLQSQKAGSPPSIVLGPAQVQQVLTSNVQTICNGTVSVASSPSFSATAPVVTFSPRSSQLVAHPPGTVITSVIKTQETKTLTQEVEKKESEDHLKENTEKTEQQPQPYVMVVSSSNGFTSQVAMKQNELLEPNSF
How it was run: as §1

EHF = molecular target: T5, EHF (Homo sapiens, UniProt Q9NZC4 1-300); details: protein: recombinant; tags: N-terminal GST; dsDNA, one strand shown
T5 sequence: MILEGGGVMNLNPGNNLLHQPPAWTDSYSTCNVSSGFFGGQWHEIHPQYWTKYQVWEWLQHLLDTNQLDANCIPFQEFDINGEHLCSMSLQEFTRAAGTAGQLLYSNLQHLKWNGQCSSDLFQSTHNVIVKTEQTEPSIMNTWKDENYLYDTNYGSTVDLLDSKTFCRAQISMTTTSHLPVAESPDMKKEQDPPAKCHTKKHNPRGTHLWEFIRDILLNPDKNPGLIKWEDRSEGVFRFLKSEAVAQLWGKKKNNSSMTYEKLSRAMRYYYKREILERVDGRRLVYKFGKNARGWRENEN
How it was run: as §1

SPI1 = SPI1 (Homo sapiens, UniProt P17947 1-270); details: protein: recombinant; tags: N-terminal GST; dsDNA, one strand shown
How it was run: as §1

SPIB = SPIB (Homo sapiens, UniProt Q01892 1-262); details: protein: recombinant; tags: N-terminal GST; dsDNA, one strand shown
SPIB, sequence (Q01892 whole entry): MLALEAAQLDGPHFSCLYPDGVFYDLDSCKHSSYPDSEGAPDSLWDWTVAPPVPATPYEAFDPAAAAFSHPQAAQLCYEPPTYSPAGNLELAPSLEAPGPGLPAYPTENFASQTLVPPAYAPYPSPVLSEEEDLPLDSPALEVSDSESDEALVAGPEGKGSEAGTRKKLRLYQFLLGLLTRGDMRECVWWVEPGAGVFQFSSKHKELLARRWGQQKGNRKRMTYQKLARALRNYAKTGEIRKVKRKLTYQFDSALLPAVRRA
How it was run: as §1

ELK3 = molecular target: T6, ELK3 (Homo sapiens, UniProt P41970 1-407); details: protein: recombinant; tags: N-terminal GST; dsDNA, one strand shown
T6 sequence: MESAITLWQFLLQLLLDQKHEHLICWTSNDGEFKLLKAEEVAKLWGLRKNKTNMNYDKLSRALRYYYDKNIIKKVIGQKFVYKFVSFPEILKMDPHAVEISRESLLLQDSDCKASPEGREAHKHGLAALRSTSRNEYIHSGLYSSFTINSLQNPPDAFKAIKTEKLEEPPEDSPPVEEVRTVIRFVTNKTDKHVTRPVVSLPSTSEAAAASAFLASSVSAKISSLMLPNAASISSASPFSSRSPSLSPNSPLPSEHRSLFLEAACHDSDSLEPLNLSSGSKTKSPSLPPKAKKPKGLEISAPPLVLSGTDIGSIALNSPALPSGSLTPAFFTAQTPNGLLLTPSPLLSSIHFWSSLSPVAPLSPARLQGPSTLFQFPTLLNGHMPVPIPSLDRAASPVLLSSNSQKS
How it was run: as §1

FEV = molecular target: T7, FEV (Homo sapiens, UniProt Q99581 1-238); details: protein: recombinant; tags: N-terminal GST; dsDNA, one strand shown
T7 sequence: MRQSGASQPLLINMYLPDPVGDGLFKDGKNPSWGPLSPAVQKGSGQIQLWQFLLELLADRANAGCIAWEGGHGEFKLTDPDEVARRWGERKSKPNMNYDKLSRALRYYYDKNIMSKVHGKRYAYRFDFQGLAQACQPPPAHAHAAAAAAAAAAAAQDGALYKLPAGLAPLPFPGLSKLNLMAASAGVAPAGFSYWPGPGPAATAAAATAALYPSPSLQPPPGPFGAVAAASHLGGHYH
How it was run: as §1

ETV5 = ETV5 (Homo sapiens, UniProt P41161 1-510); details: protein: recombinant; tags: N-terminal GST; dsDNA, one strand shown
ETV5, sequence (P41161 whole entry): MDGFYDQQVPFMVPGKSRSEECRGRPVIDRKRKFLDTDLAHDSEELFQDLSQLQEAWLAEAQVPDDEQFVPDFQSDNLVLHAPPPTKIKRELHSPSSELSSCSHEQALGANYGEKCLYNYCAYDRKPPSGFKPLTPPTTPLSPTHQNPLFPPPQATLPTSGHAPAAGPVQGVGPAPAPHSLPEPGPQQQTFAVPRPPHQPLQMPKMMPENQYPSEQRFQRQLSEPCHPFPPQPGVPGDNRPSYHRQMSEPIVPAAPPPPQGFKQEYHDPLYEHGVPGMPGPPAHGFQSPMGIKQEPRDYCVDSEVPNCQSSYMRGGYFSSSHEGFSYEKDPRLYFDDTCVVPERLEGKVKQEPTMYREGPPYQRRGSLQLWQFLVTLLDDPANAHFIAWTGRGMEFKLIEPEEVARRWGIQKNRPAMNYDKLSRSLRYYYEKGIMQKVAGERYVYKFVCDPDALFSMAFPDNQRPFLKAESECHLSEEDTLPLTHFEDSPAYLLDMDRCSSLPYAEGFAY
How it was run: as §1

HSF1 = HSF1 (Homo sapiens, UniProt Q00613 1-529); details: protein: recombinant; tags: N-terminal GST; chain copies: 3; dsDNA, one strand shown
HSF1, sequence (Q00613 whole entry): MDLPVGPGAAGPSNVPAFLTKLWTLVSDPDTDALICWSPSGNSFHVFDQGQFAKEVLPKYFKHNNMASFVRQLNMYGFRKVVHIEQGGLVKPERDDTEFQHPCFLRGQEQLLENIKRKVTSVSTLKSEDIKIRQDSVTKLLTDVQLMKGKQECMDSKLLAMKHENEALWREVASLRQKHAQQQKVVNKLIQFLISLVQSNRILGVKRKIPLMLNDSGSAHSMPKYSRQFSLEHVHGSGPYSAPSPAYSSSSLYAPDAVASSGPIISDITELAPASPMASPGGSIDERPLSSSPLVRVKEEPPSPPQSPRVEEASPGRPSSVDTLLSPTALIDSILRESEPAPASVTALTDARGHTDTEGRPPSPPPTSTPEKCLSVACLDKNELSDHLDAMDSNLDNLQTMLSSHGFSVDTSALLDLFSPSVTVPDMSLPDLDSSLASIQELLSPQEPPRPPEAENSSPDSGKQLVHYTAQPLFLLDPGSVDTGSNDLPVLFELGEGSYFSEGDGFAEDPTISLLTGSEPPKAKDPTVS
How it was run: as §1

SPIC = molecular target: T8, SPIC (Homo sapiens, UniProt Q8N5J4 1-248); details: protein: recombinant; tags: N-terminal GST; dsDNA, one strand shown
T8 sequence: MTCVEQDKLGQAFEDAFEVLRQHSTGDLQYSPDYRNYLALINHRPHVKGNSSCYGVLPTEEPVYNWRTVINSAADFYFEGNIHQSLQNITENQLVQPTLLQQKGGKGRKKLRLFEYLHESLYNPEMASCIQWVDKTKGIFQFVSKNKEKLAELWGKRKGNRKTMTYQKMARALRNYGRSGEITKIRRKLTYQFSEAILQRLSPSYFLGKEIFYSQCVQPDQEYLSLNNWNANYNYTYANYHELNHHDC
How it was run: as §1

ELF4 = ELF4 (Homo sapiens, UniProt Q99607 1-663); details: protein: recombinant; tags: N-terminal GST; dsDNA, one strand shown
ELF4, sequence (Q99607 whole entry): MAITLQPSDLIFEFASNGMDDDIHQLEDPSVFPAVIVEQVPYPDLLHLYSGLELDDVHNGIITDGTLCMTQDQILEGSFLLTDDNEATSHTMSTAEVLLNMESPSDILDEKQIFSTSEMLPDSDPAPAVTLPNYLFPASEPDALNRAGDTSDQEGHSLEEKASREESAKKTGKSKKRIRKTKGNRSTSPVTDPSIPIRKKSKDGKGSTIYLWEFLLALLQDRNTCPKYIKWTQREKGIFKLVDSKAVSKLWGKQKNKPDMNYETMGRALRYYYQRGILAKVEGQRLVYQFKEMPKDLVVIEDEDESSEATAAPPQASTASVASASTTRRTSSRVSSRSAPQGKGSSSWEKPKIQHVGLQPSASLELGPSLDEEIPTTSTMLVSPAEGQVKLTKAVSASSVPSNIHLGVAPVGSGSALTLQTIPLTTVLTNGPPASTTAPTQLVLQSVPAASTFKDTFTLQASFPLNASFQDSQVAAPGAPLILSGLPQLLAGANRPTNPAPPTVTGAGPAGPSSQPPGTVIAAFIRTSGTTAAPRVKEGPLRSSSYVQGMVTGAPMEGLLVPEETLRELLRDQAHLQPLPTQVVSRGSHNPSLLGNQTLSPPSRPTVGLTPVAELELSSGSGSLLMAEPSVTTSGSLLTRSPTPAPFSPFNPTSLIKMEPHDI
How it was run: as §1

ELK4 = molecular target: T9, ELK4 (Homo sapiens, UniProt P28324-2 1-405); details: protein: recombinant; tags: N-terminal GST; dsDNA, one strand shown
T9 sequence: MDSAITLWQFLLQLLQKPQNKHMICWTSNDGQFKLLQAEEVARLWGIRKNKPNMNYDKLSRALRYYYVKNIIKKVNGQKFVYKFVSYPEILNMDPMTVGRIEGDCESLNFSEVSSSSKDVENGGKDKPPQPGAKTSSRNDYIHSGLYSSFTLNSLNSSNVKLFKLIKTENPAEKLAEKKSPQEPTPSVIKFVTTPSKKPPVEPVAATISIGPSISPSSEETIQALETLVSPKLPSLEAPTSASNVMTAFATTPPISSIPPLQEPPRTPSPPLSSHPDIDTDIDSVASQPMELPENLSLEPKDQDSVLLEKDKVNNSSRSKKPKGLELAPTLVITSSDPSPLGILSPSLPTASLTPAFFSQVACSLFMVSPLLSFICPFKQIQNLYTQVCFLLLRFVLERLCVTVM
How it was run: as §1

ETV2 = molecular target: T10, ETV2 (Homo sapiens, UniProt O00321 1-342); details: protein: recombinant; tags: N-terminal GST; dsDNA, one strand shown
T10 sequence: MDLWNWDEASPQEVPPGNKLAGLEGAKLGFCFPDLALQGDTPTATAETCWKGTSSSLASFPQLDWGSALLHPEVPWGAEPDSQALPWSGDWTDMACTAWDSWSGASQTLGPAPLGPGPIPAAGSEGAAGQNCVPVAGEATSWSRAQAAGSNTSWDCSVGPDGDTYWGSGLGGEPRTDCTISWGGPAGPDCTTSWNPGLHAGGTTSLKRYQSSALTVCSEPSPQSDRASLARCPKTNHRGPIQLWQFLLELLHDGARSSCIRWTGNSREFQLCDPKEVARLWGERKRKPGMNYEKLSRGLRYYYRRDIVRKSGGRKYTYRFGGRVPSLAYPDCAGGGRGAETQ
How it was run: as §1

ELF3 = molecular target: T11, ELF3 (Homo sapiens, UniProt P78545 1-371); details: protein: recombinant; tags: N-terminal GST; dsDNA, one strand shown
T11 sequence: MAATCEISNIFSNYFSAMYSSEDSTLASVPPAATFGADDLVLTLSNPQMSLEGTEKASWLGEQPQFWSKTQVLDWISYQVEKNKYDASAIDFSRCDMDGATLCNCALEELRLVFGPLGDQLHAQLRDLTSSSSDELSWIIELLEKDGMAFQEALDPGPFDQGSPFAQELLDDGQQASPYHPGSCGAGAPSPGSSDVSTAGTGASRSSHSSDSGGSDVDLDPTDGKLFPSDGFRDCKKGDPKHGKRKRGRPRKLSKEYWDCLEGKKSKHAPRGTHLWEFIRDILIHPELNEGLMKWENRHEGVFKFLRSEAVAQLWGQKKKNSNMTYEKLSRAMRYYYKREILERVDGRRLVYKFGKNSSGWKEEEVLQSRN
How it was run: as §1

CRX = CRX (Homo sapiens, UniProt O43186 1-299); details: protein: recombinant; tags: N-terminal GST; dsDNA, one strand shown
CRX, sequence (O43186 whole entry): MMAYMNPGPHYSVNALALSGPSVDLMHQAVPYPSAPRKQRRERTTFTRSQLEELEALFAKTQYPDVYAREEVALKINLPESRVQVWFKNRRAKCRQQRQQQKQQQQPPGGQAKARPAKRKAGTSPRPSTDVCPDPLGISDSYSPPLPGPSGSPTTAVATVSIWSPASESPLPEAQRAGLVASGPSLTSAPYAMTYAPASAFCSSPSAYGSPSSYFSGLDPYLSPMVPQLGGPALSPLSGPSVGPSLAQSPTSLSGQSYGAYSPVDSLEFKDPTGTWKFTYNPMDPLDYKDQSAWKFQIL
How it was run: as §1

ETV1 = ETV1 (Homo sapiens, UniProt P50549 1-477); details: protein: recombinant; tags: N-terminal GST; dsDNA, one strand shown
ETV1, sequence (P50549 whole entry): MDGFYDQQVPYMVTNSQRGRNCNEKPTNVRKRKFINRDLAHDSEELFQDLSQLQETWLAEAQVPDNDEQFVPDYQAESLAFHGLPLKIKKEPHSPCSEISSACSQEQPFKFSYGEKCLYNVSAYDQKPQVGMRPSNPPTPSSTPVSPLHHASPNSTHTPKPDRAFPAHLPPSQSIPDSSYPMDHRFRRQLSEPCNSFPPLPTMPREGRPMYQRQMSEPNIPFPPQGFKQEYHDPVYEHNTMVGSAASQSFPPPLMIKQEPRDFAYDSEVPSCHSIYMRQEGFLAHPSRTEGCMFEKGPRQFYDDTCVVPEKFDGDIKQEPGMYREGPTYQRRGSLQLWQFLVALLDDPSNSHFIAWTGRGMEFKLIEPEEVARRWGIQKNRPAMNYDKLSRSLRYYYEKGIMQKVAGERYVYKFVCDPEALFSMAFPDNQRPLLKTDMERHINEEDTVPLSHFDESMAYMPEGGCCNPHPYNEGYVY
How it was run: as §1

## AAAACC
FLI1
  binding signal: 1.12 fold enrichment (6-mer frequency, TF over GST control)
ELK1
  binding signal: 1.05 fold enrichment (6-mer frequency, TF over GST control)
GABPA
  binding signal: 1.16 fold enrichment (6-mer frequency, TF over GST control)
ERG
  binding signal: 1.13 fold enrichment (6-mer frequency, TF over GST control)
ELF1
  binding signal: 1.21 fold enrichment (6-mer frequency, TF over GST control)
EHF
  binding signal: 1.18 fold enrichment (6-mer frequency, TF over GST control)
SPI1
  binding signal: 1.27 fold enrichment (6-mer frequency, TF over GST control)
SPIB
  binding signal: 1.19 fold enrichment (6-mer frequency, TF over GST control)
ELK3
  binding signal: 1.26 fold enrichment (6-mer frequency, TF over GST control)
FEV
  binding signal: 1.24 fold enrichment (6-mer frequency, TF over GST control)
ETV5
  binding signal: 1.18 fold enrichment (6-mer frequency, TF over GST control)
HSF1
  binding signal: 1.09 fold enrichment (6-mer frequency, TF over GST control)
SPIC
  binding signal: 1.15 fold enrichment (6-mer frequency, TF over GST control)
ELF4
  binding signal: 1.19 fold enrichment (6-mer frequency, TF over GST control)
ELK4
  binding signal: 1.22 fold enrichment (6-mer frequency, TF over GST control)
ETV2
  binding signal: 1.15 fold enrichment (6-mer frequency, TF over GST control)
ELF3
  binding signal: 1.17 fold enrichment (6-mer frequency, TF over GST control)
CRX
  binding signal: 1.19 fold enrichment (6-mer frequency, TF over GST control)
ETV1
  binding signal: 1.19 fold enrichment (6-mer frequency, TF over GST control)
